In PubChem BioAssay:
The source made the active and inactive calls.

Tests used:
[1] = tested on: PRMT1 (protein arginine N-methyltransferase 1); test: PRMT1 binders on small-molecule microarrays, primary screen, biochemical, small-molecule microarray, 635 nm fluorescence (AID 1088); settings: small-molecule microarray binding, higher = more signal;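 note: binding of Prmt1 protein to compounds spotted on small-molecule microarray slides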
[2] = yeast growth modulation, basal conditions, primary screen, YJM789 clinical isolate, OD600, 24 h (AID 1089);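 note: growth of clinical yeast isolate S. cerevisiae YJM 789 seeded 1000 cells per well; test concentration not given here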; settings: S. cerevisiae YJM789 growth, higher = more signal, called active from +8 up or from −8 down
[3] = fission yeast growth modulation, primary screen, strain 972, OD600, 24 h, no modulator (AID 1090);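 note: basal condition with compound alone and no growth modifier present; test concentration not given here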; settings: S. pombe 972 growth, higher = more signal, called active from +8 up or from −8 down
[4] = S. cerevisiae growth modulation with rapamycin, primary screen, strain BY4716, OD600, 96 h (AID 1091); settings: higher = more signal, called active from +8 up or from −8 down; note: test concentration not given here
[5] = target: Torsin-1A-interacting protein 2 (Homo sapiens) (UniProt Q8NFQ8); test: LULL1 binders on small-molecule microarray, primary screen, cell lysate, human LULL1 lysate, 635/667 nm fluorescence (AID 1092); settings: hLULL1 lysate binding, 635 nm fluorescence, higher = more signal;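 note: probe is lysate of COS7 cells overexpressing human LULL1; score merges per-feature 667 nm fluorescence with signal-to-noise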
[6] = E. coli growth modulation, two-sided OD650, primary screen, E. coli filamentation project, strain DRC41, 24 h (AID 1093); settings: OD650, 24 h, higher = more signal, called active from +8 up or from −8 down;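 note: MC1000 strain lacking acrAB efflux and sulA so SOS filamentation is blocked; test concentration not given here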
[7] = small-molecule microarray binders of probe aLefty2, primary screen, biochemical, biotinylated probe, 635/667 nm fluorescence (AID 1094); settings: higher = more signal;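 note: score merges spot fluorescence near 667 nm with spot signal-to-noise ratio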
[8] = tested on: Noggin (protein binding on small-molecule microarray); test: Noggin binders on small-molecule microarray, primary screen, biochemical, 635/667 nm fluorescence (AID 1095); settings: 635 nm fluorescence, higher = more signal;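 note: score merges 667 nm feature fluorescence with signal to noise over triplicate slides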
[9] = target: Neurogenic locus notch homolog protein 3 (Homo sapiens) (UniProt Q9UM47); test: NOTCH3 binders on small-molecule microarray, primary screen, biochemical, 635/667 nm fluorescence (AID 1096); settings: NOTCH3 binding, 635 nm fluorescence, higher = more signal
[10] = small-molecule microarray binders of probe aEGFR, primary screen, biochemical, biotinylated probe, 635/667 nm fluorescence (AID 1097); settings: higher = more signal;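 note: probe is a biotinylated anti-EGFR antibody binding compounds printed on slides; score combines fluorescence near 667 nm and signal to noise of each spot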
[11] = tested on: Plasmodium falciparum Sir2 (PF13_0152, Sir2A); test: pfSir2 binders on small-molecule microarrays, primary screen, biochemical, small-molecule microarray, 635 nm fluorescence (AID 1098); settings: small-molecule microarray binding, fluorescence 635 nm; higher = more signal;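 note: score merges spot fluorescence intensity with its signal-to-noise ratio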
[12] = small-molecule microarray binders of probe aDKK1, primary screen, biochemical, biotinylated probe, 635/667 nm fluorescence (AID 1099); settings: higher = more signal;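 note: score merges 667nm spot fluorescence with signal to noise across triplicate slides; reference of the scale not given here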
[13] = small-molecule microarray binders of probe aCHRDL2, primary screen, biochemical, biotinylated probe, 635/667 nm fluorescence (AID 1100); settings: higher = more signal
[14] = splicing luciferase reporter signal modulators, primary screen, spliceosome inhibition project, cell-based, HEK293, splice +/- reporter (AID 1101); settings: luminescence, 24 h, higher = more signal, called active from +8 up or from −8 down;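 note: HEK293 cells carrying a splicing-competent luciferase reporter gene; test concentration not given here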
[15] = target: Fibroblast growth factor 10 (Homo sapiens) (UniProt O15520); test: FGF10 binders on small-molecule microarrays, primary screen, biochemical, small-molecule microarray, 635 nm fluorescence (AID 1102); settings: FGF10 binding, fluorescence 635 nm, higher = more signal
[16] = tested on: glycogen synthase kinase-3 (GSK3A per assay name; protocol says GSK3B); test: GSK3 binders on small-molecule microarrays, primary screen, biochemical, small-molecule microarray, 635 nm fluorescence, GSK3A (AID 1103); settings: small-molecule microarray binding, fluorescence 635 nm; higher = more signal; note: the record names both GSK3A and GSK3B
[17] = target: Epidermal growth factor receptor (Homo sapiens) (UniProt P00533); test: EGFR binders on small-molecule microarrays, primary screen, biochemical, small-molecule microarray, 635 nm fluorescence (AID 1104); settings: EGFR binding, higher = more signal;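 note: score merges 667 nm emission intensity with spot signal to noise over triplicate slides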
[18] = target: Follistatin-related protein 3 (Homo sapiens) (UniProt O95633); test: FSTL3 binders on small-molecule microarrays, primary screen, biochemical, small-molecule microarray, 635 nm fluorescence (AID 1105); settings: FSTL3 binding, higher = more signal;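 note: score merges emission near 667 nm and signal to noise per printed spot across three slides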
[19] = target: Dickkopf-related protein 1 (Homo sapiens) (UniProt O94907); test: DKK1 binders on small-molecule microarrays, primary screen, biochemical, small-molecule microarray, 635 nm fluorescence scan (AID 1106); settings: DKK1 binding, higher = more signal;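 note: score merges emission near 667 nm with signal to noise over three replicate slides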
[20] = tested on: Inhibin beta A chain (activin A); test: INHBA (activin A) binders on microarrays, primary screen, biochemical, small-molecule microarray, 635 nm fluorescence scan (AID 1107); settings: small-molecule microarray binding, higher = more signal;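 note: mouse activin A protein probed at 4.33 µg/mL on printed slides; score merges bound-protein fluorescence near 667 nm with spot signal-to-noise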

Torsin-1A-interacting protein 2 (Homo sapiens), sequence (Q8NFQ8 whole entry, looked up): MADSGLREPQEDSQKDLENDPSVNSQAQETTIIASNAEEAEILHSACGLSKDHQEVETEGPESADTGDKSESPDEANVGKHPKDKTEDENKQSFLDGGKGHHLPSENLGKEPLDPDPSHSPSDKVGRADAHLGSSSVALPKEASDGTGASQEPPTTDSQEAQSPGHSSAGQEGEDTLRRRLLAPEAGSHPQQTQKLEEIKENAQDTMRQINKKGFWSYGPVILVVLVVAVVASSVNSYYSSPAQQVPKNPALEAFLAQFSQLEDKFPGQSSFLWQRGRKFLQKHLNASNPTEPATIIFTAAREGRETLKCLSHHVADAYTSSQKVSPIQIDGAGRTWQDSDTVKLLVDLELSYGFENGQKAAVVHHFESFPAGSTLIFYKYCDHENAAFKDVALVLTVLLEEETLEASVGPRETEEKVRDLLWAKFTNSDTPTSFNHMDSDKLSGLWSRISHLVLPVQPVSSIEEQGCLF
Follistatin-related protein 3 (Homo sapiens), sequence (O95633 whole entry, looked up): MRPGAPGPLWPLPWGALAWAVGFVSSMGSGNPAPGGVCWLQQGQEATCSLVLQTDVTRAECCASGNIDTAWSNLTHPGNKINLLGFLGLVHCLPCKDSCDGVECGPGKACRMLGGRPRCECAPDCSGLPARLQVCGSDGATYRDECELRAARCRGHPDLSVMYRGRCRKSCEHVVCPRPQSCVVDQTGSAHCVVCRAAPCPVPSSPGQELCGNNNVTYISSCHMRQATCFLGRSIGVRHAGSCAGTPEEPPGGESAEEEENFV
Neurogenic locus notch homolog protein 3 (Homo sapiens), sequence (Q9UM47 whole entry, looked up): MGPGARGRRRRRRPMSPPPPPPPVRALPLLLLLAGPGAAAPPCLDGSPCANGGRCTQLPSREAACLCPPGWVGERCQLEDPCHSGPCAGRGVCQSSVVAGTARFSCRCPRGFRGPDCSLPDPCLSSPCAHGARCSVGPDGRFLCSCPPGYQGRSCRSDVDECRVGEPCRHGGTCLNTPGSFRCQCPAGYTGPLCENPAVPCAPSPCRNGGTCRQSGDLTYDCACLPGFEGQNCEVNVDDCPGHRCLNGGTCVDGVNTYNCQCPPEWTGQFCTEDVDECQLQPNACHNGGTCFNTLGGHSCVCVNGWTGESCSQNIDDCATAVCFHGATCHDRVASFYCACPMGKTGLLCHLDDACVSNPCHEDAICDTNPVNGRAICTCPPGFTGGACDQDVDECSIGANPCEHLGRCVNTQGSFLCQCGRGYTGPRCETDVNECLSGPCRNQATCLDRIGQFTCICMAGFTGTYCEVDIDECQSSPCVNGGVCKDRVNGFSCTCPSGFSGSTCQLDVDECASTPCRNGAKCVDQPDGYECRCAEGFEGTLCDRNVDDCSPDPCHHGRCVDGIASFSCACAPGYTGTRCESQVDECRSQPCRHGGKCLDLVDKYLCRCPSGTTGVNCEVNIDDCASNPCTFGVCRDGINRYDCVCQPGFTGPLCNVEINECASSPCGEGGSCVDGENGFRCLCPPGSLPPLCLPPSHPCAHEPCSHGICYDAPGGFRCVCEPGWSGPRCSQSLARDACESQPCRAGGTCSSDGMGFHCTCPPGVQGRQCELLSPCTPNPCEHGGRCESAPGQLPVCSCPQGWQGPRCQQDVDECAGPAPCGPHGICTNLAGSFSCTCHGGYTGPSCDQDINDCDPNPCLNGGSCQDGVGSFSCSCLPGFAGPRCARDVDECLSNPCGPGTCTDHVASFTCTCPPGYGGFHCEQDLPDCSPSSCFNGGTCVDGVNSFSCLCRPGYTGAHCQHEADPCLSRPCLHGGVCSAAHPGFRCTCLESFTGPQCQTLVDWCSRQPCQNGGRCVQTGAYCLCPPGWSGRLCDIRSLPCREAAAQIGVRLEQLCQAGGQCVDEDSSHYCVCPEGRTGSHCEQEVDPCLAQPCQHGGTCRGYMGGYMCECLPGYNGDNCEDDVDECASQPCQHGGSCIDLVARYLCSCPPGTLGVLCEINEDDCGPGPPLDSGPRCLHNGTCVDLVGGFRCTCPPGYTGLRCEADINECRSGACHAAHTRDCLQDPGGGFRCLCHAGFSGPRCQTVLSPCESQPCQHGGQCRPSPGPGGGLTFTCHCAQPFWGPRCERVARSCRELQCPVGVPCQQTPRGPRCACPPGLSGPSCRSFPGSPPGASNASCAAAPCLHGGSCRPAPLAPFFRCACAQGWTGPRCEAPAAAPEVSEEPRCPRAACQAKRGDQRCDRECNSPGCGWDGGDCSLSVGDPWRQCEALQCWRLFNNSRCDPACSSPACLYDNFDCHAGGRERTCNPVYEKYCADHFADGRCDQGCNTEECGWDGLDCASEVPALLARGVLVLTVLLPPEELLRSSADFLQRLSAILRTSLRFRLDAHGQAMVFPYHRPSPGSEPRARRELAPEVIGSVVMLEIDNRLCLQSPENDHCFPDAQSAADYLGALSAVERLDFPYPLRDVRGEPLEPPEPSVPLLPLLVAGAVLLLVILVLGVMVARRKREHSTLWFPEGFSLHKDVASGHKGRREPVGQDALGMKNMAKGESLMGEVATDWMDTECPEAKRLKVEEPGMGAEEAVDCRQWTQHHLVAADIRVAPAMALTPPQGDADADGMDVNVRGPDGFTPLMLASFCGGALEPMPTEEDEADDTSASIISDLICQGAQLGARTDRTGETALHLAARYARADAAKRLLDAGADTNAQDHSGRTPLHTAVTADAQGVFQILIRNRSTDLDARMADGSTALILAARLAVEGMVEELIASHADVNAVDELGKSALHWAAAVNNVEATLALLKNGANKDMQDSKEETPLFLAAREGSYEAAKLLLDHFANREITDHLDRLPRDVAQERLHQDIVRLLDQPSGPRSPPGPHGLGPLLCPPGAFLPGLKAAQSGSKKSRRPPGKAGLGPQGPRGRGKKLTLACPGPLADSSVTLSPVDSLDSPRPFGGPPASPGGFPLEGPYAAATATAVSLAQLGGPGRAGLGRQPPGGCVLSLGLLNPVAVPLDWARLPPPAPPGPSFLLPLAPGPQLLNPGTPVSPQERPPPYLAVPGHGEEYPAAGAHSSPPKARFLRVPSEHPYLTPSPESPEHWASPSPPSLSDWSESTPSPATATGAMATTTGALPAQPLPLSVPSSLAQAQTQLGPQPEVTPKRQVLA
Fibroblast growth factor 10 (Homo sapiens), sequence (O15520 whole entry, looked up): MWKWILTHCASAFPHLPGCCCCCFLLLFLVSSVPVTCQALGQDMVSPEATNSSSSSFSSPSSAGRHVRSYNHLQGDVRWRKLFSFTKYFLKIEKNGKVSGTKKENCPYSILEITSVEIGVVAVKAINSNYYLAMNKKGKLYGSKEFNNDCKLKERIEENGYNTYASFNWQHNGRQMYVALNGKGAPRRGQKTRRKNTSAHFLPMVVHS
Dickkopf-related protein 1 (Homo sapiens), sequence (O94907 whole entry, looked up): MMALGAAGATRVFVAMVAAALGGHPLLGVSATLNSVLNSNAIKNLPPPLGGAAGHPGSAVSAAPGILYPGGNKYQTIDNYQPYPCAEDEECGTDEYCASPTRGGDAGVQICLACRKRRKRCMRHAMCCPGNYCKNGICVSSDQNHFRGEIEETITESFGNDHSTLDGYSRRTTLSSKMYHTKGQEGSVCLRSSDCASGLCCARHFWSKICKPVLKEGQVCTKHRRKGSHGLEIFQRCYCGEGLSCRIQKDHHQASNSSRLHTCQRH
Epidermal growth factor receptor (Homo sapiens), sequence (P00533 whole entry, looked up): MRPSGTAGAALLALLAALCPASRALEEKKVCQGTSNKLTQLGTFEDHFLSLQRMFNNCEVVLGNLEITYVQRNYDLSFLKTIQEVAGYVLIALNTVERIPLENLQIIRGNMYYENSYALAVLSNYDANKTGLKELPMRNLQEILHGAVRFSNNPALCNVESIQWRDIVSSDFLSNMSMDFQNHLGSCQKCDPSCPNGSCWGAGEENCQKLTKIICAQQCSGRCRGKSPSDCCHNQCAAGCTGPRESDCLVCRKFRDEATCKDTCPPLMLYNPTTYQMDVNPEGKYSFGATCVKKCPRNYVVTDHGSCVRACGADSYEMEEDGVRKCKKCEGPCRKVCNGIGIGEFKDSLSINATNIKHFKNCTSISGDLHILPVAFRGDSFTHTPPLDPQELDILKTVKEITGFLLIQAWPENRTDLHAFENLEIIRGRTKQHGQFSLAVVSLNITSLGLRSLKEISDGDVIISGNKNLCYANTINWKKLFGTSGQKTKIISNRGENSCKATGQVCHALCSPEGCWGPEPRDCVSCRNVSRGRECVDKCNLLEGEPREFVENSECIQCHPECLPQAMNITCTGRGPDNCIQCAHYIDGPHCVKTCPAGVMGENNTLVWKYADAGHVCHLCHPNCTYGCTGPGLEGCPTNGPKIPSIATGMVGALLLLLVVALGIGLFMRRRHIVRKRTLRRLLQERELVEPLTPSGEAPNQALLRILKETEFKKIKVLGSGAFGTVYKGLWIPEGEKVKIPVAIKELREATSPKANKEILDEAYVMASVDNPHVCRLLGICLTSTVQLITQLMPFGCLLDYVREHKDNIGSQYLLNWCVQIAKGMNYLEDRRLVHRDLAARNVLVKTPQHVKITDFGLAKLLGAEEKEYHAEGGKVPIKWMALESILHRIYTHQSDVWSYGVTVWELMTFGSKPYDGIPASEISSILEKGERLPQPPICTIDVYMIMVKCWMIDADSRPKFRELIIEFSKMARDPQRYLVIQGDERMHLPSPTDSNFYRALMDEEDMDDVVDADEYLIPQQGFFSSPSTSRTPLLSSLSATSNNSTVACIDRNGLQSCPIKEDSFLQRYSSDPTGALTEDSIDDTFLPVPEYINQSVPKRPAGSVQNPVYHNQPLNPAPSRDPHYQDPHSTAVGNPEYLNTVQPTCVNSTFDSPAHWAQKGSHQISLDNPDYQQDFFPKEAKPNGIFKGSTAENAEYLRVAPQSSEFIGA

Row | SMILES | composite z-score [1] | z-score [2] | z-score [3] | z-score [4] | composite z-score [5] | z-score [6] | composite z-score [7] | composite z-score [8] | composite z-score [9] | composite z-score [10] | composite z-score [11] | composite z-score [12] | composite z-score [13] | z-score [14] | composite z-score [15] | composite z-score [16] | composite z-score [17] | composite z-score [18] | composite z-score [19] | composite z-score [20]
1 | COC(=O)CCCCCCC(=O)Nc1ccc(NC(=O)CCCC[P+](c2ccccc2)(c2ccccc2)c2ccccc2)cc1 | -0.148 | -1.65 (inactive) | -7.18 (inactive) | -0.786 (inactive) | -0.891 | -18.9 (active) | -0.232 | 1.23 | 0.973 | 0.0042 | 0.5 | -0.238 | -0.842 | -0.186 (inactive) | 1.38 | 0.686 | 0.758 | 0.955 | 1.16 | 0.59
2 | N#Cc1ccc(NN2C(C(O)c3ccc(F)cc3)C=CC3C(=O)N(c4ccccc4)C(=O)C32)cc1 (stereo not given) | 1.24 | 0.537 (inactive) | 2.45 (inactive) | 2.57 (inactive) | 3.21 | -0.538 (inactive) | -0.0477 | -0.868 | 0.443 | -0.257 | 1.3 | 0.151 | 0.581 | 1.52 (inactive) | -0.286 | -0.0563 | -0.746 | -0.0131 | -0.716 | 0.856
3 | COc1ccc([Si](C)(C)[C@H]2[C@H](CC(=O)N(CCO)Cc3ccccc3)O[C@@]3(C(=O)N(Cc4cccc(N5CCOC5=O)c4)c4ccccc43)[C@@H]2C)cc1 | 1.56 | -0.0337 (inactive) | -0.166 (inactive) | 3.02 (inactive) | 1.35 | 1.17 (inactive) | -0.0724 | 0.722 | 0.403 | -0.167 | 1.18 | -0.21 | 0.0284 | -2.44 (inactive) | 0.0549 | 0.616 | 0.232 | 0.324 | 0.179 | 0.81
4 | CCOC(=O)C[C@H]1[C@H](OC(=O)Cc2ccc3c(c2)OCO3)[C@@H](NC(=O)CC(C)C)c2cc(OCCCO)ccc2N1C(=O)Cc1ccc(OC)cc1 | 0.336 | -1.88 (inactive) | -0.843 (inactive) | -0.733 (inactive) | 1.09 | 1.38 (inactive) | -0.134 | -0.0273 | 0.0046 | -0.111 | -0.25 | -0.283 | -0.0563 | -1.86 (inactive) | 0.139 | 0.0308 | -0.0638 | -0.0495 | 0.0009 | 0.26
5 | CC(C)C[C@@H]1NC(=O)[C@@H]2C[C@H](C(=O)NCCCCN(C)C)[C@H](c3cccc(OCCO)c3)N2C1=O | 0.751 | -1.01 (inactive) | 0.162 (inactive) | -1.01 (inactive) | 2.85 | 0.659 (inactive) | -0.0258 | 0.592 | -0.087 | -0.183 | 1.66 | -0.224 | 0.0176 | -0.464 (inactive) | -0.272 | -1.24 | -0.0053 | -0.135 | 0.212 | 0.266
6 | O=C(CS)NCCCCCNC(=O)[C@@H]1C[C@@H]2C(=O)N3CCC[C@H]3C(=O)N2[C@@H]1c1cccc(OCCO)c1 | 1.07 | 0.147 (inactive) | 0.793 (inactive) | -0.153 (inactive) | 2.74 | -1.01 (inactive) | -0.0998 | 0.102 | 0.0995 | -0.0828 | 1.47 | -0.137 | 0.468 | 0.501 (inactive) | 0.453 | 0.649 | 0.196 | -0.596 | 0.292 | -0.525
7 | [N-]=[N+]=Nc1ccccc1[C@H]1OC(c2ccc(OCCCO)cc2)=N[C@@]1(CCS(=O)(=O)c1ccccc1)C(=O)NCCN1CCOCC1 | 1.55 | 0.299 (inactive) | 1.13 (inactive) | 0.683 (inactive) | 3.3 | 0.17 (inactive) | 0.414 | 0.55 | 0.839 | 0.154 | 1.35 | -0.135 | 0.775 | -0.0945 (inactive) | 1.41 | 1.21 | 0.131 | 1.19 | 0.248 | 0.903
8 | CCOc1cc(C(O)C2C=CC3C(=O)N(c4ccccc4)C(=O)C3N2Nc2ccc(C#N)cc2)ccc1O (stereo not given) | 0.0034 | 0.453 (inactive) | 1.15 (inactive) | 0.726 (inactive) | 3.3 | -0.715 (inactive) | 0.121 | -0.167 | -0.0195 | -0.133 | 0.146 | 1.3 | 0.643 | 0.751 (inactive) | 0.0415 | -0.0102 | -0.209 | 0.472 | -0.454 | 0.713
9 | COc1ccc(CCNC(=O)[C@@H]2c3ccccc3C(=O)N(Cc3cc(C(F)(F)F)cc(C(F)(F)F)c3)[C@H]2c2ccc(CO)cc2)cc1 | 1.41 | 0.279 (inactive) | -0.381 (inactive) | 0.848 (inactive) | 2.16 | -0.0332 (inactive) | -0.237 | 1.07 | 0.365 | -0.167 | 1.1 | 0.0172 | 0.716 | -0.082 (inactive) | 0.0696 | -0.331 | -0.358 | -0.272 | -0.594 | -0.167
